Compound activity: PubChem BioAssay, National Center for Advancing Translational Sciences (NCATS)
An excerpt weighted towards active compounds, which were near 3.1% of everything screened.
PMP22 txn prim – Cell-based coincidence reporter assay to measure PMP22 gene transcription in S16 Pmp22-F2sN cells - Primary screen. AID 1508649, 2021. actives 2% (n = 43,000). Potency, µM (highest dose often 57.5 µM), inactives show at the highest dose activity change, negative = inhibition, actives largely listed as inhibitors. S16 Pmp22-F2sN Schwann cells, FLuc/NLuc coincidence luminescence, 24 h; active = clear falling dose curves in both reporters; inconclusive = both reporters move, but less clearly or upward; inactive = either reporter flat; the % is the NLuc reporter signal; also: potency is read from the fitted curve at half-maximal effect; % is scaled to controls: 0 for no effect and ±100 for the full control effect
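Rat S16 Pmp22-F2sN cells, 500-1,000/well in phenol red-free DMEM + 10% FBS, compound-treated 24 h (37C, 5% CO2). Luminescence: FLuc read, Stop&Glo added, NLuc read.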
mTORC1 inh – Acumen qHTS Assay for Inhibitors of the mTORC1 Signaling Pathway in MEF (Tsc2-/-, p53-/-) Cells: Sytravon | Tsc2-/- p53-/- MEF, phospho-rpS6 immunofluorescence/PI, 24 h | actives 0.78% (n = 44,000) | Potency, µM (series often up to 38.3 µM), without a hit: top-dose activity change, negative = inhibition, most hits filed as inhibitors | AID 493208, 2011;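 also: potency is read from the fitted curve at half-maximal effect; plate controls were DMSO for no effect and rapamycin for full effect; nearly all actives have a fitted effect of over 50% in size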
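Tsc2-/-, p53-/- mouse embryonic fibroblasts (empty-vector line) exposed to compound 24 hrs at 37 C, fixed, immunostained for phospho-rpS6 and counterstained with propidium iodide. Acumen laser scanning gives % positive cells from Alexa 488/PI ratio, thresholded using 7.5 nM rapamycin; PI count gives viability.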
S16 viability – Cell viability qHTS assay in S16 Pmp22-F2sN cells. S16 Pmp22-F2sN Schwann cells viability, CellTiter-Glo, 24 h. Potency, µM (top dose mostly 57.5 µM), without a hit: at the top dose activity change, negative = cytotoxicity, usual class: cytotoxic. actives 0.48% (n = 43,000). AID 1508642, 2021; also: potency is read from the fitted curve at half-maximal effect; % is scaled to controls: 0 for no effect and ±100 for the full control effect; nearly all actives have a fitted effect of over 65% in size
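Viability was measured by CellTiter-Glo luminescence (15 min, room temperature). This followed 24 h at 37 °C of compound exposure (23 nL pin transfer) in S16 Pmp22-F2sN Schwann cells, 500-1,000 per well.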
SKOV3 invasion – Primary qHTS assay for Inhibitors of ovarian cancer metastasis using an organotypic tumor microenvironment (TME) model; Potency, µM (highest dose often 45.8 µM), for inactives: at the top dose activity change, negative = inhibition, usual class: inhibitors; actives 0.1% (n = 46,000); SKOV3ip1-GFP adhesion/invasion on 3D omental model, fluorescence;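 also: potency is read from the fitted curve at half-maximal effect; plate controls were DMSO wells for no effect and tomatine positive control wells for full effect; nearly all actives have a fitted effect of over 65% in size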
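Adhesion/invasion was scored as fixed GFP-labeled SKOV3ip1 cell counts (488/509 nm), normalized to DMSO and tomatine controls. Cancer cells in serum-free medium, with four compound doses (0.36-46 umol/L), sat 2 hr at RT then 16 hr at 37 C on a 48 hr fibroblast/mesothelial/ECM culture.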
p53null 39C tox – qHTS Screen for Compounds that Selectively Target Cancer Cells with p53 Mutations: Cytotoxicity of p53 Null Cells at the Nonpermissive Temperature. actives 0.97% (n = 55,000). Potency, µM (series often up to 46.1 µM), without a hit: at the top dose activity, negative = cell killing, most hits filed as cytotoxic. AID 904, 2007. H1299 p53-null (neo) cells, 39C, ATPlite viability, 24 h;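 also: potency is read from the fitted curve at half-maximal effect; 0% = DMSO only and -100% = full killing by 100 µM tamoxifen; nearly all actives have a fitted effect of over 50% in size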
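Following overnight plating at 37C (600 cells/well), H1299-neo or H1299-p53A138V cells are dosed up to 46 uM. Incubation lasts 24 hr at 39C before ATP detection.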
p53null 32C kill – qHTS Screen for Compounds that Selectively Target Cancer Cells with p53 Mutations: Cytotoxicity of p53 Null Cells at the Permissive Temperature. H1299-neo p53 null cells, ATP luminescence, 24 h, 32C. Potency, µM (top dose mostly 46.1 µM), without a hit: top-dose activity change, negative = cytotoxicity, usual class: cytotoxic. actives 0.62% (n = 55,000);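 also: potency is read from the fitted curve at half-maximal effect; 0% = DMSO only and -100% = full killing by 100 µM tamoxifen; nearly all actives have a fitted effect of over 55% in size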
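AC50 values derive from Hill modelling of qHTS concentration-response data (up to 46 uM) in H1299-neo cells. Cells were treated 24 h at 32C following overnight attachment at 37C; viability was read as cellular ATP.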
NLuc saturating – Biochemical NLuc saturation counterscreen for small molecule modulators of PMP22 gene expression - Nano-Glo assay; shares compounds with PMP22 txn prim; Secreted NLuc enzyme (filtered S16 cell medium), Nano-Glo luminescence; Potency, µM (titrated, usually from 57.5 µM), for inactives: top-dose activity change, negative = inhibition, hits mostly inhibitors; actives 4% (n = 690); also: potency is read from the fitted curve at half-maximal effect; % is scaled to controls: 0 for no effect and ±100 for the full control effect
NLuc Km ctr – Biochemical coelenterazine-based NLuc counterscreen for small molecule modulators of PMP22 gene expression - Km assay; Potency, µM (highest dose often 57.5 µM), inactives show at the highest dose activity change, negative = inhibition, usual class: inhibitors; shares compounds with PMP22 txn prim; secreted NLuc enzyme, coelenterazine luminescence, Km conditions; actives 5% (n = 690); AID 1508639, 2021; also: potency is read from the fitted curve at half-maximal effect; % is scaled to controls: 0 for no effect and ±100 for the full control effect
FLuc ctr PMP22 – Biochemical FLuc counterscreen for small molecule modulators of PMP22 gene expression; purified P. pyralis FLuc, luminescence, 10 min; 690 tested, under 10 active; shares compounds with PMP22 txn prim; Potency, µM (doses to about 57.5 µM), inactives show top-dose activity, negative = inhibition, hits mostly inhibitors; also: % of control where 0% means no effect
Target sequence (P08659 whole entry, looked up): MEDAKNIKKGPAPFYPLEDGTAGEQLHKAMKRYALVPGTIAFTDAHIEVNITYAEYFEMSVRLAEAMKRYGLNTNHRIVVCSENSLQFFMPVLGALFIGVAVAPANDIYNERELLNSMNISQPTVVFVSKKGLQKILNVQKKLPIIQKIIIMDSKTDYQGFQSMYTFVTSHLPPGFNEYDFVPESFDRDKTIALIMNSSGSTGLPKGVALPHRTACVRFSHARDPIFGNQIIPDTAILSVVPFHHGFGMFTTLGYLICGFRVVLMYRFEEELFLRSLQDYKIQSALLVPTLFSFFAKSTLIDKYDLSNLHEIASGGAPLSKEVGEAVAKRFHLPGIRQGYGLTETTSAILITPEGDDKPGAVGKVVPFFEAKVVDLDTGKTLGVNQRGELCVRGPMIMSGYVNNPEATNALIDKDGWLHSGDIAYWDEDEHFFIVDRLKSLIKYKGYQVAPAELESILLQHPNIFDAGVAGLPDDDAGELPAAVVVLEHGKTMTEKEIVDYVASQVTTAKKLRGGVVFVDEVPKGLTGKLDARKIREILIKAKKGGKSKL
S16 viab conf – Cell viability qHTS assay in S16 Pmp22-F2sN cells - Confirmatory screen. shares compounds with PMP22 txn prim. S16 Schwann cells viability, CellTiter-Glo ATP luminescence, 24 h. Potency, µM (top dose mostly 57.5 µM), for the others: at the top dose activity change, negative = viability loss, actives largely listed as cytotoxic. actives 7% (n = 690). AID 1508641, 2021; also: potency is read from the fitted curve at half-maximal effect; % is scaled to controls: 0 for no effect and ±100 for the full control effect
PMP22 txn conf – Cell-based coincidence reporter assay to measure PMP22 gene transcription in S16 Pmp22-F2sN cells - Confirmatory screen. Potency, µM (titrated, usually from 57.5 µM), for the others: at the highest dose activity change, negative = inhibition, most hits filed as inhibitors. actives 22% (n = 690). shares compounds with PMP22 txn prim. S16 Schwann cells Pmp22-F2sN, dual luciferase, 24 h. AID 1508646, 2021; active = clear falling dose curves in both reporters; inconclusive = both reporters move, but less clearly or upward; inactive = either reporter flat; the % is the FLuc reporter signal; also: potency is read from the fitted curve at half-maximal effect
PMP22 HiBiT cnf – Cell-based HiBiT reporter assay to measure PMP22 protein expression in S16 Pmp22-HiBiT cells - Confirmatory screen; shares compounds with PMP22 txn prim; S16 Schwann cells Pmp22-HiBiT, luminescence, 48 h; Potency, µM (doses to about 27.9 µM), inactives show top-dose activity change, negative = inhibition, hits mostly inhibitors; 95 tested, under 10 active
Target sequence (P25094 whole entry, looked up): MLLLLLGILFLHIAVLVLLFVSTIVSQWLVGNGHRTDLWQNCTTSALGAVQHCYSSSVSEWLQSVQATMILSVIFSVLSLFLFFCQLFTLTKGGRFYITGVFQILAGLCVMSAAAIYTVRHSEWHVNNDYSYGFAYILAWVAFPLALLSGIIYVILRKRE
Numbers without * were called inactive. Unless noted, calls follow the shape of the dose curve; as a rule, active = well fitted curve in the direction sought with a large enough effect; inconclusive = small, poorly fitted or top-dose-only effect, or another doubt; inactive = no such curve, though single readings can be large; an effect the other way counts as inactive or inconclusive.

Results for CN(C)CCN1C(=O)c2cccc3cc(N)cc(c23)C1=O ?
SKOV3 invasion: 11%

How did O=C(CSc1nc2cc(C(=O)NC3CCCC3)ccc2c(=O)n1CC1CCCO1)c1cccc(Cl)c1 (stereo not given) do in these assays?
PMP22 txn prim: 14µM*; mTORC1 inh: 0%; S16 viability: 28µM*; SKOV3 invasion: inactive; p53null 39C tox: 0%; p53null 32C kill: 7%; NLuc saturating: -19%; NLuc Km ctr: -5%; FLuc ctr PMP22: -6%; S16 viab conf: -7%; PMP22 txn conf: inconclusive

How did Cc1ccccc1Nc1nn2c(=O)c3ccc(C(=O)NCc4ccccc4)cc3nc2s1 do in these assays?
PMP22 txn prim: inconclusive; mTORC1 inh: 4%; S16 viability: -7%; SKOV3 invasion: inactive; p53null 39C tox: 23%; p53null 32C kill: -15%

How did Cc1ccccc1Nc1c(-c2cccc(O)c2)nc2ccc(Br)cn12 do in these assays?
PMP22 txn prim: -28%; mTORC1 inh: -25%; S16 viability: -13%; SKOV3 invasion: 2%; p53null 39C tox: -4%; p53null 32C kill: -7%

What do the screens show for `COc1ccc(CNC(=O)c2cc3c(-c4ccc(Cl)cc4)nn(C)c3s2)cc1`?
PMP22 txn prim: -5%; mTORC1 inh: -13%; S16 viability: 11%; SKOV3 invasion: -26%; p53null 39C tox: -7%; p53null 32C kill: 9%

Results for Cc1ccc(C)c(NC(=O)Cn2c(=O)n(Cc3ccc4c(c3)OCO4)c(=O)c3ccc(C(=O)NC4CCCCC4)cc32)c1 ?
PMP22 txn prim: 4µM*; mTORC1 inh: 2%; S16 viability: 11%; SKOV3 invasion: inactive; p53null 39C tox: -9%; p53null 32C kill: -4%; NLuc saturating: 5%; NLuc Km ctr: 6%; FLuc ctr PMP22: 5%; S16 viab conf: -10%; PMP22 txn conf: 18µM*; PMP22 HiBiT cnf: 1%

What do the screens show for `CCCSc1ncc(Cl)c(C(=O)Nc2sc3c(c2C(=O)NCC)CCCC3)n1`?
PMP22 txn prim: 5.1µM*; mTORC1 inh: 2%; S16 viability: 14%; SKOV3 invasion: -14%; p53null 39C tox: 0%; p53null 32C kill: 1%; NLuc saturating: -13%; NLuc Km ctr: -2%; FLuc ctr PMP22: 1%; S16 viab conf: -19%; PMP22 txn conf: inconclusive

How did COc1ccc(OC)c(CNC(=O)c2c(C)oc3ncn(CC(C)C)c(=O)c23)c1 do in these assays?
PMP22 txn prim: 10µM*; mTORC1 inh: 1%; S16 viability: inconclusive; SKOV3 invasion: 0%; p53null 39C tox: -8%; p53null 32C kill: 5%; NLuc saturating: inconclusive; NLuc Km ctr: inconclusive; FLuc ctr PMP22: 3%; S16 viab conf: -16%; PMP22 txn conf: inconclusive

How did CCOc1ccccc1CNC(=O)c1oc2ccc3c(c2c1C)C(=O)CC(C)(C)O3 do in these assays?
PMP22 txn prim: inconclusive; mTORC1 inh: 1%; S16 viability: inconclusive; SKOV3 invasion: -3%; p53null 39C tox: 6%; p53null 32C kill: inconclusive

How did Cc1ccccc1-n1c(SCC(=O)c2ccccc2)nnc1-c1ccc(F)cc1 do in these assays?
PMP22 txn prim: 18µM*; mTORC1 inh: inconclusive; S16 viability: inconclusive; SKOV3 invasion: -7%; p53null 39C tox: 2%; p53null 32C kill: 55%; NLuc saturating: 1.4µM*; NLuc Km ctr: 1.7µM*; FLuc ctr PMP22: 4%; S16 viab conf: -4%; PMP22 txn conf: inconclusive

Results for CC(Oc1ccccc1)C(=O)Nc1ccccc1C(=O)OCc1cc(=O)n2nc(C3CC3)sc2n1 (stereo not given) ?
PMP22 txn prim: 6.5µM*; mTORC1 inh: 21%; S16 viability: 8%; SKOV3 invasion: 1%; p53null 39C tox: 3%; p53null 32C kill: -6%; NLuc saturating: -10%; NLuc Km ctr: -3%; FLuc ctr PMP22: -14%; S16 viab conf: 5%; PMP22 txn conf: -11%
